Consider ten molecules from the supplement of paper PMC10981050.

Holding throughout (experiment): cell viability relative to vehicle control; higher = less cytotoxic
Common to all, as to details: 10 µM

One assay concerns K562. In short, it runs like this:
(§1)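 CRISPR-edited mutant clones and isogenic wild-type clones from four leukaemia lines were screened against Selleck bioactive, kinase and epigenetic probe libraries, with identity-inconsistent compounds excluded. Each compound was acoustically dispensed at a single 10 µM dose into 384-well plates holding 2000 cells in 50 µL medium per well. After 48 h the supernatant was removed and CellTiter-Glo luminescence was read. Viability was expressed as percent of the on-plate vehicle control and analysed in Genedata Screener.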

The test system of a further assay is MARIMO. The method in brief:
as §1

The next assay has as its system MOLM14. The method in brief: as §1
Another assay concerns OCI-AML2. In short, it runs like this: as §1

Values joined by “and” are separate entries in the source; they are usually repeats but may differ in a detail not shown here. Equal entries are not always repeated.

The cell viability is a read-out of living cells in per cent, often relative to untreated cells. For `O=C(c1cccc(Cl)c1F)N1CCN(Cc2cccc(Nc3nccs3)n2)CC1`, the cell viability was 44.2% and 57.2% in the assay on K562 (SRSF2 genotype: SRSF2 P95H/wt); 56.6% with K562 (SRSF2 genotype: SRSF2 wt/wt); 87.8% with MARIMO (SRSF2 genotype: SRSF2 P95H/wt); 91.5% in the assay with MARIMO (SRSF2 genotype: SRSF2 wt/wt); 54.9% in the assay with MOLM14 (SRSF2 genotype: SRSF2 P95H/wt); 71.4% in the assay with MOLM14 (SRSF2 genotype: SRSF2 wt/wt). Besides, the cell viability in the assay with OCI-AML2 (SRSF2 genotype: P95H/wt) is 35.6%; in the assay on OCI-AML2 (SRSF2 genotype: wt/wt), 44.1%.

Turning to `COC(=O)c1cc(OC)c(OC)c(OC)c1` [Methyl EudesMate], the cell viability in the assay with K562 (SRSF2 genotype: SRSF2 P95H/wt) was 103% and 105%; with K562 (SRSF2 genotype: SRSF2 wt/wt) it was 100%; in the assay on MARIMO (SRSF2 genotype: SRSF2 P95H/wt), 97.6%; with MARIMO (SRSF2 genotype: SRSF2 wt/wt), 109%; with MOLM14 (SRSF2 genotype: SRSF2 P95H/wt), 108%; with MOLM14 (SRSF2 genotype: SRSF2 wt/wt), 106%. Further, the cell viability in the assay on OCI-AML2 (SRSF2 genotype: P95H/wt) turned out to be 102%; with OCI-AML2 (SRSF2 genotype: wt/wt) it was 110%.

In the case of `C[N+]1(C)CCCC1C(=O)[O-]` (stereo not given) [Stachydrine], the cell viability in the assay with K562 (SRSF2 genotype: SRSF2 P95H/wt) was 99.9% and 99.1%; in the assay on K562 (SRSF2 genotype: SRSF2 wt/wt), 105%; in the assay on MARIMO (SRSF2 genotype: SRSF2 P95H/wt) it was 97.3%; with MARIMO (SRSF2 genotype: SRSF2 wt/wt) it was 100%; in the assay on MOLM14 (SRSF2 genotype: SRSF2 P95H/wt), 99.6%; in the assay with MOLM14 (SRSF2 genotype: SRSF2 wt/wt), 104%. Moreover, the cell viability in the assay with OCI-AML2 (SRSF2 genotype: P95H/wt) is 106%; in the assay on OCI-AML2 (SRSF2 genotype: wt/wt), 102%.

In the case of `CC(NC(=O)Cc1cc(F)cc(F)c1)C(=O)NC(C(=O)OC(C)(C)C)c1ccccc1` (stereo not given), the cell viability in the assay on K562 (SRSF2 genotype: SRSF2 P95H/wt) was 98.8% and 103%; with K562 (SRSF2 genotype: SRSF2 wt/wt), 106%; in the assay with MARIMO (SRSF2 genotype: SRSF2 P95H/wt), 83.2%; with MARIMO (SRSF2 genotype: SRSF2 wt/wt), 95.7%; in the assay with MOLM14 (SRSF2 genotype: SRSF2 P95H/wt), 96.8%; with MOLM14 (SRSF2 genotype: SRSF2 wt/wt), 103%. For the same molecule, the figures for the cell viability in the assay with OCI-AML2 (SRSF2 genotype: P95H/wt) and in the assay with OCI-AML2 (SRSF2 genotype: wt/wt) were 90% and 102%, respectively.

For the molecule `C[C@@H](OC[C@@]1(c2ccccc2)CC[C@]2(CCC(=O)N2)CN1)c1cc(C(F)(F)F)cc(C(F)(F)F)c1` [Rolapitant], the cell viability with K562 (SRSF2 genotype: SRSF2 P95H/wt) is 54% and 72.1%; in the assay on K562 (SRSF2 genotype: SRSF2 wt/wt), 68.8%; in the assay on MARIMO (SRSF2 genotype: SRSF2 P95H/wt) it was 52.3%; with MARIMO (SRSF2 genotype: SRSF2 wt/wt), 48.8%; in the assay on MOLM14 (SRSF2 genotype: SRSF2 P95H/wt), 54.5%; in the assay on MOLM14 (SRSF2 genotype: SRSF2 wt/wt) it was 44.5%. Also, the cell viability turned out to be 45.2% in the assay on OCI-AML2 (SRSF2 genotype: P95H/wt) and 39.1% in the assay with OCI-AML2 (SRSF2 genotype: wt/wt).

Turning to `CC(C)c1cc2c(N3CCN(C4=NCC(C)(C)S4)CC3)ncnc2s1` [MI-3 (Menin-MLL Inhibitor)], the cell viability in the assay on K562 (SRSF2 genotype: SRSF2 P95H/wt) was 75.8% and 67.2%; in the assay on K562 (SRSF2 genotype: SRSF2 wt/wt), 67.3%; with MARIMO (SRSF2 genotype: SRSF2 P95H/wt), 75.4%; in the assay on MARIMO (SRSF2 genotype: SRSF2 wt/wt), 55%; with MOLM14 (SRSF2 genotype: SRSF2 P95H/wt), 72.2%; with MOLM14 (SRSF2 genotype: SRSF2 wt/wt), 72.3%. For the same molecule, the cell viability in the assay with OCI-AML2 (SRSF2 genotype: P95H/wt) is 40.6%; in the assay with OCI-AML2 (SRSF2 genotype: wt/wt), 45.1%.

For `OCc1ccccc1O[C@@H]1O[C@H](CO)[C@@H](O)[C@H](O)[C@H]1O` [Salicin (Salicoside, Salicine)], the cell viability in the assay with K562 (SRSF2 genotype: SRSF2 P95H/wt) was 101% and 103%; in the assay with K562 (SRSF2 genotype: SRSF2 wt/wt), 110%; with MARIMO (SRSF2 genotype: SRSF2 P95H/wt) it was 103%; in the assay on MARIMO (SRSF2 genotype: SRSF2 wt/wt), 106%; in the assay on MOLM14 (SRSF2 genotype: SRSF2 P95H/wt), 99.7%; in the assay on MOLM14 (SRSF2 genotype: SRSF2 wt/wt), 104%. Besides, the cell viability turned out to be 105% with OCI-AML2 (SRSF2 genotype: P95H/wt) and 112% in the assay with OCI-AML2 (SRSF2 genotype: wt/wt).

Take `CC1(C)C=Cc2c(ccc3c2OC[C@@H](c2ccc(O)cc2O)C3)O1` [Glabridin]: the cell viability is 77.9% and 80.4% in the assay with K562 (SRSF2 genotype: SRSF2 P95H/wt); 76.9% with K562 (SRSF2 genotype: SRSF2 wt/wt); 87.5% in the assay with MARIMO (SRSF2 genotype: SRSF2 P95H/wt); 92.5% in the assay with MARIMO (SRSF2 genotype: SRSF2 wt/wt); 87.2% in the assay on MOLM14 (SRSF2 genotype: SRSF2 P95H/wt); 94.4% with MOLM14 (SRSF2 genotype: SRSF2 wt/wt). The cell viability was found to be 93.6% in the assay with OCI-AML2 (SRSF2 genotype: P95H/wt) and 89.4% in the assay with OCI-AML2 (SRSF2 genotype: wt/wt).

For `COc1ccc(-c2oc3c(CC=C(C)C)c(O[C@@H]4O[C@H](CO)[C@@H](O)[C@H](O)[C@H]4O)cc(O)c3c(=O)c2O[C@@H]2O[C@@H](C)[C@H](O)[C@@H](O)[C@H]2O)cc1` [Icariin], the cell viability was 94.5% and 104% with K562 (SRSF2 genotype: SRSF2 P95H/wt); 98.7% in the assay with K562 (SRSF2 genotype: SRSF2 wt/wt); 98.7% with MARIMO (SRSF2 genotype: SRSF2 P95H/wt); 110% in the assay on MARIMO (SRSF2 genotype: SRSF2 wt/wt); 108% in the assay with MOLM14 (SRSF2 genotype: SRSF2 P95H/wt); 104% with MOLM14 (SRSF2 genotype: SRSF2 wt/wt). Besides, the figures for the cell viability in the assay on OCI-AML2 (SRSF2 genotype: P95H/wt) and with OCI-AML2 (SRSF2 genotype: wt/wt) were 105% and 112%, respectively.

As for `O=C(OC[C@H]1O[C@@H](OC(=O)c2cc(O)c(O)c(OC(=O)c3cc(O)c(O)c(O)c3)c2)[C@H](OC(=O)c2cc(O)c(O)c(OC(=O)c3cc(O)c(O)c(O)c3)c2)[C@@H](OC(=O)c2cc(O)c(O)c(OC(=O)c3cc(O)c(O)c(O)c3)c2)[C@@H]1OC(=O)c1cc(O)c(O)c(OC(=O)c2cc(O)c(O)c(O)c2)c1)c1cc(O)c(O)c(OC(=O)c2cc(O)c(O)c(O)c2)c1` [Tannic acid], the cell viability with K562 (SRSF2 genotype: SRSF2 P95H/wt) is 96.5% and 87.2%; with K562 (SRSF2 genotype: SRSF2 wt/wt), 98.5%; with MARIMO (SRSF2 genotype: SRSF2 P95H/wt) it was 98.7%; in the assay on MARIMO (SRSF2 genotype: SRSF2 wt/wt) it was 99.3%; in the assay with MOLM14 (SRSF2 genotype: SRSF2 P95H/wt), 89.6%; in the assay on MOLM14 (SRSF2 genotype: SRSF2 wt/wt) it was 92.2%. Besides, the cell viability turned out to be 106% with OCI-AML2 (SRSF2 genotype: P95H/wt) and 94.8% in the assay with OCI-AML2 (SRSF2 genotype: wt/wt).
